Source: PubChem (National Center for Advancing Translational Sciences (NCATS))
Pf growth 96h: Primary qHTS for delayed death inhibitors of the malarial parasite plastid, 96 hour incubation; Potency, µM (doses to about 28.7 µM), inactives show top-dose activity change, negative = inhibition, most hits filed as inhibitors; 6.9% of 320,000 active; AID 504834, 2011; P. falciparum luciferase reporter growth, 96 h; note: potency is the fitted concentration of half-maximal effect
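96 h incubation, 37 C, 5% CO2, of luciferase-reporter P. falciparum-infected RBCs (2% hematocrit, 0.05% parasitemia final) with test compounds; endpoint luminescence.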
HCV inh: qHTS Assay for Inhibitors of Hepatitis C Virus (HCV); Huh7.5.1 HCVcc-Cre infection, luciferase reporter, 44 h; Potency, µM (top dose mostly 41.8 µM), inactives show at the top dose activity change, negative = inhibition, most hits filed as inhibitors; 3.4% of 340,000 active; AID 651820, 2012; note: potency is the fitted concentration of half-maximal effect
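Compounds are dispensed onto cells plated 4 h earlier at 1,000 per well, with HCVcc-Cre virus (about 0.5 moi) added next. Following 44 h of culture, luminescent signal is measured for 15 sec after 15 min with substrate at room temperature.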
HCMV inh: qHTS Assay for inhibitors of the human cytomegalovirus (HCMV). HFF cells, HCMV-luciferase reporter, 72 h; active compounds read low. activity change, negative = inhibition, % at 57.5 µM. 4.5% of 410,000 active. AID 1259415, 2018; in the data active = activity change below about -60%; inconclusive = no clear call, values can overlap the other calls; inactive = above about -39%
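Screen run at 2 compound doses on HFFs infected with reporter HCMV, MOI 1 PFU/cell. Luciferase activity from cell lysates at 72 h post infection gave inhibition relative to buffer-only and Salinomycin wells.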
Pf growth 48h: Primary qHTS for delayed death inhibitors of the malarial parasite plastid, 48 hour incubation; Potency, µM (top dose mostly 28.7 µM), inactives show top-dose activity change, negative = inhibition, usual class: inhibitors; P. falciparum luciferase growth in erythrocytes, 48 h; 5.9% of 310,000 active; note: potency is the fitted concentration of half-maximal effect
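Cell-based growth assay: transgenic P. falciparum expressing firefly luciferase, cultured in red cells within RPMI 1640 containing 0.5% w/v Albumax, 24 mM bicarbonate and gentamycin. A drop in luciferase activity indicates inhibition.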
* hit, by the source's call; ? = inconclusive; . = no result shown; ! = a repeat was not active. In the library only some 13% were active in any assay of this set; here they are far more common. Unless noted, calls come from the whole dose curve; as a rule, active = well fitted inhibition curve with a large enough effect; inconclusive = small, poorly fitted or top-dose-only effect, or another doubt; inactive = no such curve, though single readings can be large or run the other way. % is set by controls: 0 for no effect and ±100 for the full control effect.

SMILES | Pf growth 96h | HCV inh | HCMV inh | Pf growth 48h
COc1ccc(S(=O)(=O)Nc2ccc(S(=O)(=O)Nc3nccs3)cc2)cc1 | 15% | -24% | 97 | 5.2µM*
CCCC(c1nnnn1Cc1cccs1)N1CCN(c2nc3ccccc3s2)CC1 (stereo unspecified) | -8% | -18% | -10 | .
COc1cc(C(=O)NC(c2ccccc2Cl)c2cc(Cl)c3cccnc3c2O)cc(OC)c1OC (stereo unspecified) | . | . | -79* | .
C[C@H]1[C@@H](NC(=O)Nc2ccccc2)CC[C@@]23CCCN2C(=O)CCC[C@@H]13 | . | . | 0 | .
Cc1ccc(-n2cc(C(=O)OCc3ccc(Cl)cc3)c3ccccc3c2=O)cc1 | . | . | 13 | .
Nc1nc(N)c2cc(Sc3ccc(Cl)cc3)ccc2n1 | . | . | -77* | .
COc1ccccc1OCC(=O)N1CCCCCC1 | . | . | 9 | .
CCOc1ccc(Cl)cc1S(=O)(=O)N1CCN(c2ccc(F)cc2)CC1 | . | 1% | -1 | 12µM*
COc1ccc(CC(=O)Nc2nc(-c3ccc(OC)c(OC)c3)cs2)cc1OC | -14% | 5.6µM* | -34 | -18%
Cc1cc(-n2c(C)cc(C(=O)COc3ccc(F)c(F)c3)c2C)no1 | -27% | 10µM* | . | -29%
COCCn1c(=O)[nH]c2cc(C(=O)NCc3ccccc3Cl)ccc2c1=O | . | . | -69* | .
CCc1nnc2c(Nc3cccc(F)c3)nc3ccc(C(=O)c4ccccc4)cc3n12 | . | . | -5 | .
COc1ccccc1N1CCN(C(=O)c2cc3ccc4ccc(C)[nH]c4c3n2)CC1 | . | . | -11 | .
CCc1ccccc1NC(=O)CSC1=Nc2ccccc2C2=NC(Cc3ccccc3)C(=O)N12 (stereo unspecified) | . | . | -30 | .
Cc1ccc(NC(=O)CN2C(=O)C(c3ccccc3)=NC23CCCCC3)cc1C | . | . | 53 | .
Cc1ccn(CCC(=O)NC2CCCc3c2cnn3-c2cccc(C)c2C)n1 (stereo unspecified) | 3% | -8% | ? | 0%
COc1ccc(N2CCN(S(=O)(=O)c3ccc4c(c3)NC(=O)C(C)S4)CC2)cc1 (stereo unspecified) | ? | ? | 0 | 7%
S=c1[nH]nc(-c2ccco2)n1-c1ccc(Cl)cc1 | 30% | 13% | -61* | 15%
Cc1ccc(C(=O)O)cc1S(=O)(=O)N1CCOCC1 | 8.3µM* | 0% | -6 | 2%
CN1CCN(C(=O)/C=C/c2cn(-c3ccccc3)nc2-c2ccc3c(c2)OCCO3)CC1 | ? | ? | -11 | 12µM*
CCN1C(=O)[C@H]2[C@@H](c3ccc(-c4cccc(Cl)c4)c(OC)c3)N3CCC[C@@]3(C(=O)OC)[C@H]2C1=O | . | ? | 15 | .
CCc1ccccc1NC(=O)c1cc2nc(-c3ccc(Br)cc3)cc(C(F)(F)F)n2n1 | . | . | 12 | .
Cc1ccccc1NC(=O)c1ccc(-c2ccc(Cl)cc2Cl)o1 | 40% | 13µM* | -11 | .
CCC(=O)N1CCC2(CC1)Oc1ccc(F)cc1C(=O)C21CC(c2ccc(Cl)cc2)=NO1 (stereo unspecified) | ? | -13% | -21 | ?
O=C(NCc1cccnc1)/C(=C\c1ccc(-c2cccc(Cl)c2)o1)S(=O)(=O)c1ccccc1 | ? | ? | -103* | 9.3µM*
SMILES | Pf growth 96h | HCV inh | HCMV inh | Pf growth 48h
COc1ccc2nc(NC(=O)c3nc(S(=O)(=O)Cc4ccc(C)cc4)ncc3Cl)sc2c1 | . | . | -100* | .
N#CC1=C(N)NC(SCC(=O)c2ccc(Br)cc2)=C(C#N)C12CCCCC2 | 15µM* | ? | ? | ?
COc1ccccc1/C=C/C1(C(=O)NC2CCCC2)CC(=O)N1c1ccc(F)cc1 (stereo unspecified) | 32% | ? | -83* | 10µM*
COc1ccc(NC(=O)c2cc(-c3cc(C)cs3)[nH]n2)cc1OC | . | . | 0 | .
COc1cccc(C2=NS(=O)(=O)N(C)C(C(=O)Nc3ccccc3SC)=C2)c1 | . | . | 1 | .
COc1ccc(N(CC(=O)N2CCN(c3cccc(C)c3C)CC2)S(=O)(=O)c2c(C)noc2C)cc1 | 13µM* | ? | -65*! | 8.3µM*
O=C(Nc1cccc(O)c1)c1c(O)c2ccccc2[nH]c1=O | -13% | 1% | 121 | 14%
O=C(CCc1ccccc1)NC(NC(=S)Nc1cccc(Cl)c1)C(Cl)(Cl)Cl (stereo unspecified) | 9.3µM* | -12% | ? | ?
CCOC(=O)C(C)CC(C)C(=O)N1CCOCCN(C(=O)C(C)CC(C)C(=O)OCC)CCOCC1 (stereo unspecified) | 82% | 2% | 0 | 8.3µM*
